The record followed here is PubChem BioAssay (EPA / NIEHS).

As usually defined, the AC50 is the concentration giving half of the maximal activity seen.

Read-out in test [1]: C-C motif chemokine 2 (Homo sapiens) (UniProt P13500)
The test is described as follows: BSK_KF3CT_MCP1: BioMAP Diversity Plus: KF3CT Assay for Monocyte Chemoattractant Protein 1 (MCP1/CCL2) Biomarker Activity (AID 2283073). The conditions noted are these: primary human keratinocytes with fibroblasts; actives raise or lower the signal. In outline: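 Human keratinocyte–foreskin fibroblast co-culture; MCP-1 measured by ELISA 24 h after dosing. Bidirectional fit vs DMSO; cytotoxicity tracked by SRB total protein in parallel cultures.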

Read-out in test [2]: Matrix Metallopeptidase 9 (MMP9), MMP9 (gene 4318)
The test is described as follows: BSK_KF3CT_MMP9: BioMAP Diversity Plus: KF3CT Assay for Matrix Metallopeptidase 9 (MMP9) Biomarker Activity (AID 2283074). The conditions noted are these: primary human keratinocytes with fibroblasts; actives raise or lower the signal. The essentials: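 ELISA read-out of MMP-9 at 24 h post-dosing in a co-culture of human skin keratinocytes and foreskin fibroblasts. Gain or loss of signal was fitted in both directions against DMSO.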

Read-out in test [3]: urokinase plasminogen activator (uPA), PLAU (gene 5328)
The test is described as follows: BSK_KF3CT_uPA: BioMAP Diversity Plus: KF3CT Assay for urokinase plasminogen activator (uPA) Biomarker Activity (AID 2283075). The conditions noted are these: primary human keratinocytes with fibroblasts; actives raise or lower the signal. In outline:
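Skin co-culture (keratinocytes + foreskin fibroblasts), human primary; 24 h post-dose; uPA by ELISA; gain/loss fit vs DMSO baseline.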

Read-out in test [4]: CD40, CD40 (gene 958)
The test is described as follows: BSK_LPS_CD40: BioMAP Diversity Plus: LPS Assay for CD40 Biomarker Activity (AID 2283076). The settings on record: primary human HUVEC with PBMC; actives raise or lower the signal. The essentials: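 HUVEC plus PBMC co-culture stimulated with LPS; CD40 quantified by ELISA 24 h after compound dosing. Fitting was bidirectional relative to DMSO. SRB staining of parallel cultures flagged overt cytotoxicity.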

Read-out in test [5]: E-selectin (Homo sapiens) (UniProt P16581)
The test is described as follows: BSK_LPS_Eselectin: BioMAP Diversity Plus: LPS Assay for Eselectin Biomarker Activity (AID 2283077). The settings on record: primary human HUVEC with PBMC; actives raise or lower the signal. The essentials: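 Human umbilical vein endothelial cells co-cultured with PBMC under LPS stimulation; cell-surface E-selectin measured by ELISA 24 h after dosing. Change in either direction versus DMSO, with SRB total-protein staining in parallel cultures for cytotoxicity.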

Read-out in test [6]: Interleukin-8 (IL8), CXCL8 (gene 3576)
The test is described as follows: BSK_LPS_IL8: BioMAP Diversity Plus: LPS Assay for Interleukin-8 (IL8) Biomarker Activity (AID 2283078). The settings on record: primary human HUVEC with PBMC; actives raise or lower the signal. In outline:
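Human umbilical vein endothelial cells co-cultured with PBMC, LPS-stimulated, exposed to compound for 24 h. IL-8 quantified by ELISA; fitted in both directions against DMSO, with SRB total-protein staining of parallel cultures for cytotoxicity.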

A short description of test [7]: BSK_LPS_SRB: Viability Assessment in the BioMAP Diversity Plus: LPS Assay (AID 2283079).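 Also: total protein by sulforhodamine B absorbance as a cytotoxicity measure; measured one day after compound addition.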 The conditions noted are these: primary human HUVEC with PBMC. The essentials: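 Co-culture of human umbilical vein endothelial cells and PBMC, read 24 h after dosing. Total protein by 0.1% SRB staining after 10% TCA fixation, absorbance at 560 nm; bidirectional fit against DMSO.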

Read-out in test [8]: Interleukin-1 alpha (IL1a), IL1A (gene 3552)
The test is described as follows: BSK_LPS_IL1a: BioMAP Diversity Plus: LPS Assay for Interleukin-1 alpha (IL1a) Biomarker Activity (AID 2283080). The conditions noted are these: primary human HUVEC with PBMC; actives raise or lower the signal. The essentials:
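Human umbilical vein endothelial cells co-cultured with PBMC and stimulated with LPS; IL-1a measured by ELISA 24 h after dosing. Bidirectional fitting against DMSO; cytotoxicity checked by SRB staining in parallel cultures.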

Read-out in test [9]: Monocyte Chemoattractant Protein-1 (MCP1), CCL2 (gene 6347)
The test is described as follows: BSK_LPS_MCP1: BioMAP Diversity Plus: LPS Assay for Monocyte Chemoattractant Protein-1 (MCP1) Biomarker Activity (AID 2283081). The conditions noted are these: primary human HUVEC with PBMC; actives raise or lower the signal. The essentials:
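Human umbilical vein endothelial cells co-cultured with PBMC, LPS-stimulated; secreted MCP-1 measured by ELISA 24 h after compound addition. Bidirectional curve fitting against DMSO baseline; SRB total-protein staining in parallel cultures for cytotoxicity.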

The nature of test [10]: BSK_LPS_PGE2: BioMAP Diversity Plus: LPS Assay for Prostaglandin E2 (PGE2) Biomarker Activity (AID 2283082).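 As to AC50: secreted prostaglandin E2 measured by ELISA in LPS-stimulated co-culture.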 The conditions noted are these: primary human HUVEC with PBMC; actives raise or lower the signal. The essentials:
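Compounds were added to the LPS co-culture of endothelium and PBMC, and PGE2 was measured by ELISA after 24 h. Responses in either direction were fitted with DMSO as baseline.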

Read-out in test [11]: Macrophage colony-stimulating factor (MCSF), CSF1 (gene 1435)
The test is described as follows: BSK_LPS_MCSF: BioMAP Diversity Plus: LPS Assay for Macrophage colony-stimulating factor (MCSF) Biomarker Activity (AID 2283083). The settings on record: primary human HUVEC with PBMC; actives raise or lower the signal. The essentials: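 HUVEC–PBMC co-culture, M-CSF measured by ELISA 24 h after chemical dosing. Fitted in both directions relative to DMSO as negative control; overt cytotoxicity assessed by SRB total-protein staining in parallel cultures.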

Read-out in test [12]: Tissue Factor, F3 (gene 2152)
The test is described as follows: BSK_LPS_TissueFactor: BioMAP Diversity Plus: LPS Assay for Tissue Factor Biomarker Activity (AID 2283084). The settings on record: primary human HUVEC with PBMC; actives raise or lower the signal. In outline:
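Human umbilical vein endothelial cells co-cultured with PBMC were dosed with compound. Cell-surface CD142 was measured by ELISA 24 h later. Activity was fitted bidirectionally against DMSO, with SRB total-protein staining in parallel cultures for cytotoxicity.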

Read-out in test [13]: Tumor necrosis factor (Homo sapiens) (UniProt P01375)
The test is described as follows: BSK_LPS_TNFa: BioMAP Diversity Plus: LPS Assay for Tumour Necrosis Factor alpha (TNFa) Biomarker Activity (AID 2283085). The settings on record: primary human HUVEC with PBMC; actives raise or lower the signal. The essentials: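 Cells (umbilical vein endothelium plus peripheral blood mononuclear cells) were dosed with chemical, incubated 24 h, then TNFa was quantified by ELISA; values derive from bidirectional fitting with DMSO as baseline.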

Read-out in test [14]: Vascular cell adhesion molecule 1 (VCAM1), VCAM1 (gene 7412)
The test is described as follows: BSK_LPS_VCAM1: BioMAP Diversity Plus: LPS Assay for Vascular cell adhesion molecule 1 (VCAM1) Biomarker Activity (AID 2283086). The settings on record: primary human HUVEC with PBMC; actives raise or lower the signal. In outline:
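Cells are dosed in an LPS-stimulated endothelial/mononuclear co-culture and, after 24 h, VCAM-1 is quantified by ELISA. Activity in either direction is fitted relative to the DMSO negative control.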

Read-out in test [15]: CD40, CD40 (gene 958)
The test is described as follows: BSK_SAg_CD40: BioMAP Diversity Plus: SAg Assay for CD40 Biomarker Activity (AID 2283088). The settings on record: primary human HUVEC with PBMC; actives raise or lower the signal. The essentials: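 HUVEC plus PBMC co-culture, superantigen-activated, with CD40 read by ELISA 24 h after dosing. Curves fitted in both directions against DMSO. Overt cytotoxicity checked by parallel SRB total-protein staining.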

Read-out in test [16]: CD69, CD69 (gene 969)
The test is described as follows: BSK_SAg_CD69: BioMAP Diversity Plus: SAg Assay for CD69 Biomarker Activity (AID 2283089).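 As to AC50: cell surface CD69 protein quantified by ELISA with fluorescence detection.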 The settings on record: primary human HUVEC with PBMC; actives raise or lower the signal. In outline:
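Values derive from bidirectional fitting relative to DMSO vehicle. Cells: umbilical vein endothelium plus peripheral blood mononuclear cells, treated 24 h before fluorescent ELISA for CD69.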

Read-out in test [17]: Monocyte Chemoattractant Protein-1 (MCP1), CCL2 (gene 6347)
The test is described as follows: BSK_SAg_MCP1: BioMAP Diversity Plus: SAg Assay for Monocyte Chemoattractant Protein-1 (MCP1) Biomarker Activity (AID 2283090). The settings on record: primary human HUVEC with PBMC; actives raise or lower the signal. The essentials:
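Values derive from bidirectional fitting of ELISA-measured MCP1 against DMSO controls. Readings were taken 24 h after dosing human vascular endothelial cells co-cultured with peripheral blood mononuclear cells under superantigen stimulation.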

Read-out in test [18]: E-selectin (Homo sapiens) (UniProt P16581)
The test is described as follows: BSK_SAg_Eselectin: BioMAP Diversity Plus: SAg Assay for Eselectin Biomarker Activity (AID 2283091). The conditions noted are these: primary human HUVEC with PBMC; actives raise or lower the signal. The essentials: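 Human umbilical vein endothelial cells co-cultured with peripheral blood mononuclear cells, SAg system. E-selectin is measured by ELISA 24 h after dosing and fitted bidirectionally against DMSO. Cytotoxicity is checked by SRB staining of parallel cultures.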

Read-out in test [19]: Transforming growth factor beta 1 (TGFb1), TGFB1 (gene 7040)
The test is described as follows: BSK_KF3CT_TGFb1: BioMAP Diversity Plus: KF3CT Assay for Transforming growth factor beta 1 (TGFb1) Biomarker Activity (AID 2283072). The conditions noted are these: primary human keratinocytes with fibroblasts; actives raise or lower the signal. The essentials: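 KF3CT co-culture (keratinocytes + fibroblasts), 24 h exposure → TGF-b1 ELISA → bidirectional fit, DMSO = baseline. Parallel SRB total-protein staining (0.1% SRB, 10% TCA fixation, 560 nm) for cytotoxicity.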

Structures are written as SMILES. Several values for one entry are separate records, joined by “and”; a condition that tells them apart may be missing. Identical values can stand only once. A structure can be active in one record and inactive in another. Activity calls are given as the source filed them. The calls were made as follows: active = hit-call score of the fitted dose curve at least 0.9, where 1 is the maximum; inactive = score below 0.9.

E-selectin (Homo sapiens), sequence (P16581 whole entry, looked up): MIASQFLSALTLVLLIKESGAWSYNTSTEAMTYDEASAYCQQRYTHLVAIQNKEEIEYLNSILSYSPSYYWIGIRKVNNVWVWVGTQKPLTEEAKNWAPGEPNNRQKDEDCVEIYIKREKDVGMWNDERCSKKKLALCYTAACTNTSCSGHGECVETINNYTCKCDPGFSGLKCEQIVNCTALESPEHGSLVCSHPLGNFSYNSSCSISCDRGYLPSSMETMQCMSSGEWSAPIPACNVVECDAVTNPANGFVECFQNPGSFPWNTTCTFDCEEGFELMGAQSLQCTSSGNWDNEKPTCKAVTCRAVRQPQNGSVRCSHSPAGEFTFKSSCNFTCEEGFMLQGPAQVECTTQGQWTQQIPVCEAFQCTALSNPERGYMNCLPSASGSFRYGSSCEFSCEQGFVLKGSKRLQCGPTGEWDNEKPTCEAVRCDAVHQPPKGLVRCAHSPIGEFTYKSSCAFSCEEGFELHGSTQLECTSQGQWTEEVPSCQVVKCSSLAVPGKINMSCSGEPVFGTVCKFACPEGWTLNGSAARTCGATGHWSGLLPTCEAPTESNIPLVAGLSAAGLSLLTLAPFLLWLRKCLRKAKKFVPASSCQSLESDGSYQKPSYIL
Tumor necrosis factor (Homo sapiens), sequence (P01375 whole entry, looked up): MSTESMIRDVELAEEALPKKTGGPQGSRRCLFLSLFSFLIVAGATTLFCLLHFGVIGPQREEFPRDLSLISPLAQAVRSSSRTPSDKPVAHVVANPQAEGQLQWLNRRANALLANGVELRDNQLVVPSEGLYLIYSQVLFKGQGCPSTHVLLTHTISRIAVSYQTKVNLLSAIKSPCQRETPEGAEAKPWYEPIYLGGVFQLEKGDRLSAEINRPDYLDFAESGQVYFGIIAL

`O=C(O)C(F)(F)OC(F)(F)C(F)(F)OC(F)(F)C(F)(F)C(F)(F)C(F)(F)F`: the result in [1], in [2], in test [3], in test [4], in [5] and in test [6] was inactive. Further, the outcome in test [7], in test [8], in test [9], in [11], in test [12] and in test [13] was inactive. For the same compound, the result in test [14], in test [15], in test [16], in [17] and in test [18] was inactive. The AC50 in test [4] was 48.6 µM (active); in [7], 51 µM (active); in test [10], 15 µM (active) and 11.1 µM (active); in [14], 24.4 µM (active); in test [15], 44 µM (active); in test [16] it was 34.2 µM (active).

With `CCCO[Si](OCCC)(OCCC)OCCC`, the result in test [1], in test [2], in test [3], in [4], in test [5] and in test [6] was inactive. Further, the result in test [7], in [8], in test [9], in test [10], in test [11] and in test [12] was inactive. The result in test [13], in test [14], in [15], in [16], in [17] and in test [18] was inactive. For the same compound, in [6], the AC50 was 3.97 µM (active).

As for `CCOC(=O)CCCCCCCCC(=O)OCC`, the result in [19], in test [1], in [2], in test [3], in test [4] and in test [5] was inactive. The result in test [6], in test [7], in test [8], in test [9], in [10] and in [11] was inactive. The result in test [12], in [13], in test [14], in test [15], in test [16] and in [17] was inactive. In addition, the result in [18] was inactive.
